Bioassay records deposited in PubChem by The Scripps Research Institute Molecular Screening Center.
An excerpt weighted towards active compounds, which were near 0.84% of everything screened.
PPARg SRC-2 ag = promotes SRC-2 coactivator recruitment by human PPARgamma | P37231 | PPARgamma LBD-SRC-2 recruitment, biochemical | activation, % at 8 µM | 200,000 tested, 0.34% active | AID 1032;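 further: 0% = vehicle and 100% = reference agonist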
SRC1 TRFRET art = flags TR-FRET format artefacts in PPARgamma SRC-1 recruitment agonist screen. TR-FRET detection artefact counter-screen, emission ratio; active compounds read high. TR-FRET ratio at 8 µM. 99,000 tested, 0.34% active; in the data active means TR-FRET ratio above about 2300
PPARg SRC-3 ag = agonists of human PPARgamma SRC-3 coactivator recruitment. activation, % at 8 µM. AID 731. biochemical PPARgamma/SRC-3 coactivator recruitment assay. 200,000 tested, 0.26% active; in the data active means activation above about 23%;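 further: 0% = DMSO and 100% = reference agonist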
SRC2 TRFRET art = flags TR-FRET format artefacts in PPARgamma SRC-2 recruitment agonist screen | AID 1049 | TR-FRET ratio at 8 µM | 200,000 tested, 0.4% active | TR-FRET artefact counter-screen; active compounds read high; in the data active means TR-FRET ratio above about 2000
PPARg SRC-1 ag = agonists of human PPARgamma SRC-1 coactivator recruitment | PPARgamma-SRC-1 coactivator recruitment biochemical assay | activation, % at 8 µM | 200,000 tested, 0.41% active | AID 631; in the data active means activation above about 19%;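 further: 0% = DMSO and 100% = reference agonist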
SRC3 TRFRET art = TR-FRET artefact, counter-screen to PPARgamma/SRC-3 agonist assay. PPARgamma/SRC-3 format; active compounds read high. TR-FRET ratio at 8 µM. 99,000 tested, 0.39% active. AID 1048; in the data active means TR-FRET ratio above about 2000
PPARg SRC2 ag = human PPARgamma SRC-2 recruitment agonism, confirmation | shares compounds with PPARg SRC-3 ag | biochemical SRC-2 recruitment by PPARgamma | activation, % at 8 µM | 790 tested, 52% active;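 further: 0% = vehicle alone and 100% = reference agonist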
PPARg SRC1 ag = human PPARgamma SRC-1 recruitment agonism, confirmation | shares compounds with PPARg SRC-3 ag | PPARgamma–SRC-1 coactivator recruitment biochemical assay | activation, % at 8 µM | 790 tested, 43% active | AID 1300; in the data active means activation above about 20%;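 further: 0% = vehicle wells and 100% = reference agonist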
PPARg SRC3 conf = human PPARgamma SRC-3 recruitment agonism, confirmation. activation, % at 8 µM. 790 tested, 29% active. shares compounds with PPARg SRC-3 ag. biochemical PPARgamma-SRC-3 coactivator recruitment, agonist mode; in the data active means activation above about 24%;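 further: 0% = vehicle wells and 100% = reference agonist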
An asterisk follows results filed as active; nt = no result given. Unless noted, no stated cut-off is given here; in the data, active means activation above about 22%; inactive means the rest.

SMILES	PPARg SRC-2 ag	SRC1 TRFRET art	PPARg SRC-3 ag	SRC2 TRFRET art	PPARg SRC-1 ag	SRC3 TRFRET art	PPARg SRC2 ag	PPARg SRC1 ag	PPARg SRC3 conf
COc1cccc(C(C)N(C)Cc2nc(-c3ccoc3)oc2C)c1 (configuration not stated)	4	1937	6	1688	5	1647	nt	nt	nt
CC(=O)c1c(C)[nH]c(C(=O)CSc2nnc(-c3ccco3)o2)c1C	10	1872	4	1762	10	1786	nt	nt	nt
COc1ccccc1/C=C/C1=NC(=C\C=C/c2ccccc2)/C(=O)O1	12	1863	41*	1610	16	1622	6	5	12
CCn1c(=O)cc(SCC(=O)N(C)Cc2ccccc2)c2ccccc21	47*	nt	34*	2336*	32*	nt	42*	28*	27*
O=C(NC1CCCCC1)N1CCN(Cc2ccco2)CC1	-5	1600	1	1485	5	1544	nt	nt	nt
CCOC(=O)c1sc(-c2ccc(OC)cc2)cc1NC(C)=O	22*	2390*	14	1849	18	2089*	43*	30*	32*
CCN(CC)S(=O)(=O)c1ccc(C(=O)NCc2ccc3c(c2)cc(C)n3C)cc1	75*	nt	49*	4972*	26*	nt	158*	120*	102*
C=CCn1c(-c2cc(Cl)ccc2OC)n[nH]c1=S	26*	nt	20	1913	19*	nt	30*	22*	21
Cc1cc(NS(=O)(=O)c2ccc(Br)s2)no1	1	nt	-4	1545	8	nt	nt	nt	nt
CCCCc1ccc(NC(=S)Nc2ccc(Cl)c(S(=O)(=O)N(C)C)c2)cc1	-4	1687	1	1549	2	1368	nt	nt	nt
Cn1c(=O)cc(OCCCC(=O)N2CCN(c3ccccc3)CC2)c2ccccc21	10	nt	3	1446	4	nt	nt	nt	nt
Cc1ccc(-n2c(O)c(C=Nc3ccccc3-c3n[nH]c(=S)[nH]c3=O)c3ccccc3c2=O)cc1C	24*	2325*	23*	2174*	24*	2203*	44*	33*	28*
O=C(c1ccc(Nc2cccc(C(F)(F)F)c2)nc1)N1CCCC1	-5	nt	7	1376	0	nt	nt	nt	nt
COC(=O)CSc1nnc2n1C(C)(C)Cc1ccccc1-2	3	nt	-10	1643	11	nt	nt	nt	nt
Cc1occc1C(=O)N/N=C/c1c[nH]c2ccccc12	2	nt	10	1606	19*	nt	3	1	2
Oc1ccc(NCc2cccc(OCc3ccccc3)c2)cc1	14	1900	3	1789	24*	1844	-1	-1	2
CCSc1nc(N)c2c3c(sc2n1)CCC3	28*	nt	32*	2185*	18	nt	20	13	13
Cc1c(Cl)c(-c2n[nH]c(=S)n2-c2ccccc2)nn1C	24*	2260	17	2128*	20	2138*	25*	18	18
Cn1c(=O)cc(SCC(=O)NCCCN2CCN(c3ccc(F)cc3)CC2)c2ccccc21	95*	nt	134*	4545*	97*	nt	51*	34*	36*
CCN(CC)c1ccc(NC(=O)/C=C/c2cc(Br)ccc2OC)cc1	17	nt	13	1525	24*	nt	1	4	3
COc1ccc(NC(=O)C2=C(C)Nc3nc(CCCO)nn3C2c2ccc(OC)c(OC)c2)cc1 (configuration not stated)	5	1681	-1	1636	-2	1625	nt	nt	nt
COc1ccc(-c2csc(N(Cc3ccccc3)C(=O)COc3ccc(Cl)cc3)n2)cc1	2	nt	-1	1523	5	nt	nt	nt	nt
Cc1nn(C(C)C)c(C)c1CN1CCN(Cc2ccsc2)C(CCO)C1 (configuration not stated)	2	1775	0	1395	4	1647	nt	nt	nt
Cc1cc(C)nc(-n2nc(C)cc2NC(=O)CN2CCCC(C)C2)n1 (configuration not stated)	15	nt	13	1531	20*	nt	4	4	2
Cc1cc(=O)c2cc(Cl)ccc2[nH]1	-3	nt	6	1770	6	nt	nt	nt	nt
SMILES	PPARg SRC-2 ag	SRC1 TRFRET art	PPARg SRC-3 ag	SRC2 TRFRET art	PPARg SRC-1 ag	SRC3 TRFRET art	PPARg SRC2 ag	PPARg SRC1 ag	PPARg SRC3 conf
CC(=O)Nc1ccc(NC(=O)CC2Nc3cccc4cccc(c34)NC2=O)cc1 (configuration not stated)	11	nt	26*	1572	6	nt	10	12	7
Cc1c(O)c(CN2CCCC2)cc2c1oc(=O)c1ccccc12	2	nt	-3	1591	3	nt	nt	nt	nt
CSc1nc2sc3c(c2c2nnnn12)CCCC3	20	nt	70*	2081*	45*	nt	50*	39*	26*
CCOc1cccc(C(=O)Nc2nnc(-c3ccco3)s2)c1	17	nt	17	1945	22*	nt	20	17	15
CCC(C)NS(=O)(=O)c1ccc(OCC(=O)NCc2cccnc2)cc1 (configuration not stated)	8	nt	2	1304	6	nt	nt	nt	nt
CCOc1ccc(N/C=C/C(=O)c2ccc(C)cc2)c([N+](=O)[O-])c1	13	nt	19	1659	24*	nt	3	2	-4
CCn1c(O)c(/C=C2\C=Nc3ccccc32)sc1=Nc1ccccc1	4	nt	6	1406	1	nt	nt	nt	nt
COc1ccc(OC)c2c1C(=O)c1ccccc1C2=O	7	nt	-1	1531	5	nt	nt	nt	nt
Cc1ccc(Sc2ccc(NC(=O)c3ccc(S(C)(=O)=O)cc3Cl)cc2)cc1	-1	nt	33*	1563	54*	nt	24*	21*	14
O=C(Nc1cccnc1)c1sc(Nc2ccccc2)nc1-c1ccccc1	55*	3708*	42*	2618*	48*	3330*	79*	59*	54*
CCn1c(=O)cc(SCC(=O)N2CCN(C3CCCCC3)CC2)c2ccccc21	35*	nt	37*	2255*	19*	nt	27*	17	18
CN1CCC/C1=C/C=C1\SC(=S)NC1=O	24*	2166	11	1675	14	1794	1	3	3
CCn1c(=O)cc(SCC(=O)NCCCN2CCN(c3ccccc3F)CC2)c2ccccc21	79*	nt	96*	3692*	65*	nt	42*	27*	29*
COCCCN1C(=O)C(O)=C(C(=O)c2ccco2)C1c1ccc(Br)cc1 (configuration not stated)	22	nt	22	1860	14	nt	nt	nt	nt
O=C(Cc1cccc2ccccc12)NCCOc1ccccc1F	-2	1622	5	1381	-4	1607	nt	nt	nt
COc1ccc(CNc2nc(SCc3cc(=O)n4cc(Cl)ccc4n3)nc3ccccc23)cc1	3	1746	0	1536	-2	1641	nt	nt	nt
COc1ccc2c(c1)Sc1ccccc1N2	17	2097	13	1917	27*	1823	11	14	13
